According to PubChem BioAssay (EPA / NIEHS):
Activity calls are given as the source filed them. The calls were made as follows: active = hit-call score of the fitted dose curve at least 0.9, where 1 is the maximum; inactive = score below 0.9.

Experiment: CEETOX_H295R_DOC: CeeTox H295R High-throughput Steroidogenesis Assay for DOC (AID 2283439)
Conditions: actives raise or lower the signal
Description: CEETOX_H295R is a cell-based, multiplexed-readout assay that uses H295R, a human adrenal gland cell line, with measurements taken at 48 hours after chemical dosing in a 96-well plate.CEETOX_H295R_DOC is one of 23 assay component(s) measured or calculated from the CEETOX_H295R assay. It is designed to make measurements of hormone induction, a form of inducible reporter, as detected with absorbance signals by HPLC-MS-MS technology.Data from the assay component CEETOX_H295R_DOC was analyzed into 1 assay endpoint. This assay endpoint, CEETOX_H295R_DOC, was analyzed with bidirectional fitting relative to DMSO as the negative control and baseline of activity. Using a type of inducible reporter, gain or loss-of-signal activity using HPLC-MS-MS was used to understand synthesis of 11-Deoxycorticosterone in H295R cell line at 48hr of chemical exposure. To generalize the intended target to other relatable targets, this assay endpoint is annotated to the steroid hormone intended target family, where the subfamily is glucocorticoids.
Cell culture and media preparation procedures were conducted in accordance with OECD Test No. 456 guidelines, with minor modifications. H295R cells (ATCC CRL-2128) were expanded for 5 passages and frozen in batches in liquid nitrogen. Prior to the steroidogenesis assay, H295R cells were thawed and passed at least 4 times. The maximum passage was 10. Cells were maintained in a 1:1 mixture of DMEM/F12 supplemented with 5ml/L ITS+ Premix (BD Bioscience) and 12.5 ml/L Nu-Serum (BD Bioscience). After seeding cells into 96-well plates at 50-60% confluency, cells were allowed to adhere overnight. Prior to chemical testing, culture medium was replaced with 175 uL medium containing 10 uM forskolin to stimulate steroidogenesis for 48 hours. Following prestimulation, forskolin medium was replaced with medium containing test chemical solubilized in DMSO (ensuring a final concentration of 0.1% DMSO). Test chemicals were incubated for 48 hours, then the medium was removed and split into 2 vials containing approximately 75uL each, and stored at -80 C prior to hormone analysis. For steroid quantification, media samples were shipped to OpAns, LLC (Durham, NC) on dry ice, and samples were thawed to room temperature prior to liquid-liquid extraction. Steroid hormones were extracted from media samples using methyl tertbutyl ether (MTBE). An extra derivatization with dansyl chloride was included for estrogen (estrone and estradiol) detection only. Steroid hormones were separated by HPLC, eluted using a reverse phase C18 gradient with electrospray positive ionization, followed by quantification by tandem mass spectrometry (MS/MS). Data were acquired on a MassHunter Workstation Acquisition version B03.01 (Agilent Technologies, Inc.) and processed using MassHunter Quantitative Analysis for QQQ. Accuracy was determined for each hormone analyte from 3 standards to determine upper and lower limits of quantification (ULOQ and LLOQ, respectively) using a 7-point standard curve. Precision and accuracy of the extraction and quantification methods were calculated as the percent relative standard deviation (%RSD) of the spiked standards and percent spiked standard recovered, respectively. […] Test medium was removed following chemical exposure, and cell viability was evaluated in the same wells by MTT. MTT procedures were as follows: after removal of test medium, 500 uL of 0.5 mg/ml of 3-[4,5-dimethylthiazol-2-y]2,5-diphenyltetrazoliumbromide solution was added to the cells. Following a 4-hour incubation at 37 C and 5% CO2 to allow formazan-crystal formation, the MTT solution was removed and blue formazan salt crystals were solubilized using 500uL anhydrous isopropanol with shaking for 20 minutes. Absorbance was read at 570 and 650nm using a Packard Fusion microplate reader. Background correction of absorbance units was used to determine percent change relative to controls. […]

| Structure (SMILES) | AC50 | outcome |
| --- | --- | --- |
| O=C(Nc1ccccc1-c1ccc(Cl)cc1)c1cccnc1Cl | 9.59 µM (active) | – |
| CC(C)(C)C(=O)C(Oc1ccc(Cl)cc1)n1cncn1 (stereo unspecified) | – | inactive |
| COc1cc(Cl)c(OC)cc1Cl | – | inactive |
| Cc1nc(N(C)C)nc(OC(=O)N(C)C)c1C | – | inactive |
| CCOP(=S)(OCC)Oc1nc(Cl)n(C(C)C)n1 | – | inactive |
| CCCCC(C#N)(Cn1cncn1)c1ccc(Cl)cc1 (stereo unspecified) | 36.5 µM (active) | – |
| COC(=O)NC(=S)Nc1ccccc1NC(=S)NC(=O)OC | – | inactive |
| CCCN(CC)CC1COC2(CCC(C(C)(C)C)CC2)O1 (stereo unspecified) | 0.812 µM (active) | – |
| COCc1cnc(C2=NC(C)(C(C)C)C(=O)N2)c(C(=O)O)c1 (stereo unspecified) | – | inactive |
| CCOC(=O)C(C)OC(=O)c1cc(Oc2ccc(C(F)(F)F)cc2Cl)ccc1[N+](=O)[O-] (stereo unspecified) | – | inactive |
| Nc1cnn(-c2ccccc2)c(=O)c1Cl | – | inactive |
| CCN(CC)c1nc(C)cc(OP(=S)(OC)OC)n1 | 36.2 µM (active) | – |
| CCNP(=S)(OC)O/C(C)=C/C(=O)OC(C)C (stereo unspecified) | 50 µM (active) | – |
| CC1(C)CCC(=Cc2ccc(Cl)cc2)C1(O)Cn1cncn1 (stereo unspecified) | 1.59 µM (active) | – |
| Clc1nc(Cl)nc(Nc2ccccc2Cl)n1 | 2.71 µM (active) | – |
| CC1(C)C(C=C(Cl)Cl)C1C(=O)OC(C#N)c1cccc(Oc2ccccc2)c1 (stereo unspecified) | – | inactive |
| N#CN=C1SCCN1Cc1ccc(Cl)nc1 | – | inactive |
| CCCC(=NOCC)C1=C(O)CC(CC(C)SCC)CC1=O (stereo unspecified) | – | inactive |
| CC(C)Oc1cccc(NC(=O)c2ccccc2C(F)(F)F)c1 | 7.26 µM (active) | – |
| COP(=S)(OC)Oc1ccc([N+](=O)[O-])c(C)c1 | 2.48 µM (active) | – |
| N#Cc1c(Cl)cccc1Cl | – | inactive |
